Hits are enriched below; roughly 0.5% of the tested compounds scored in any of these assays.
Tat transport: E. coli Tat export inhibitors, primary screen, MC4100, TorA-mCherry reporter, fluorescence, single point; inhibition, % at 10 µM; 340,000 compounds, 0.036% hits;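 active = mean replicate inhibition at least 50% and at least half of replicates individually reaching 50%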;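 note: exported cargo escapes ClpAP degradation while cytoplasmic cargo is degraded and loses fluorescence; 0% = median of neutral control wells and 100% = median of NaSCN control wells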
E coli growth-1: E. coli growth inhibition, primary screen, OD600; OD600 absorbance (concentration not given with the values); 330,000 compounds, 0.21% hits; Escherichia coli growth, 23 h; stronger effect = lower value;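 active = OD600 absorbance below the run mean of sample wells minus 3.6 SD, in any replicate, cut at about 0.56 in these data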
phage Ecoli inh: growth loss of phage-infected E. coli, primary screen, RecBCD inhibitor project, absorbance, with phage, HTS; inhibition, % at 11.9 µM; 360,000 compounds, 0.26% hits; AID 651602, 2012; in the data active = inhibition above about 11%
E coli growth-2: E. coli V3065 growth inhibition, primary screen, counter-screen for AddAB inhibitor project, absorbance, OD600. 18 h. inhibition, % at 11.9 µM. 330,000 compounds, 0.27% hits;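 active = inhibition above the campaign's mean inhibition across all tested compounds plus 3 SD, cut at about 9.9% in these data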;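 note: uninfected addAB+ strain grown without phage in ampicillin broth; 0% = DMSO wells and 100% = ciprofloxacin 0.95 µg/ml wells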
AddAB inh: growth inhibition of E. coli expressing H. pylori AddAB, primary screen, AddAB inhibitor project, absorbance; inhibition, % at 11.9 µM; 330,000 compounds, 0.29% hits; in the data active = inhibition above about 12%;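 note: 0% = vehicle wells of infected cells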
RecBCD conf: growth loss of phage-infected RecBCD+ E. coli, confirmation, RecBCD inhibitor project, absorbance, E. coli V66, T4 gene 2 phage. shares compounds with phage Ecoli inh. 890 compounds, 45% hits. inhibition, % at 11.9 µM. E. coli V66 + T4 2- phage, growth OD;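 active = mean inhibition over triplicates exceeding the hit threshold derived in the original primary screen, cut at about 11% in these data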
Ecoli viability: E. coli viability inhibition, counter-screen for RecBCD inhibitor project, absorbance, high throughput. shares compounds with phage Ecoli inh. absorbance (OD) growth. inhibition, % at 11.9 µM. 890 compounds, 29% hits. AID 651983, 2013; in the data active = inhibition above about 20%;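 note: E. coli strain V66 grown with compound alone and no phage infection; 0% = bacteria with DMSO vehicle only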
AddAB phage OD: growth loss of phage-infected AddAB-carrying E. coli, confirmation, counter-screen for RecBCD inhibitor project, absorbance, E. coli V3065, T4 phage; shares compounds with phage Ecoli inh; E. coli expressing H. pylori AddAB + T4 phage, OD growth; gene 2 mutant T4, recBCD-deleted host; inhibition, % at 11.9 µM; 890 compounds, 45% hits; AID 651984, 2013;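 active = mean inhibition above the solvent-only control wells' mean plus 3 SD, cut at about 22% in these data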;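 note: higher means less bacterial growth from phage killing when AddAB is blocked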
An asterisk follows results filed as active.

Cc1ccc2c(Cl)cc(Cl)c(O)c2n1 was read as Tat transport inconclusive, E coli growth-1 0.064*, phage Ecoli inh 13*, RecBCD conf 7, Ecoli viability 9 and AddAB phage OD 8.
For CCC(=O)N1CCN(c2ccc(Cl)cc2NC(=O)c2ccc([N+](=O)[O-])o2)CC1 the results were Tat transport 1, E coli growth-1 0.72, phage Ecoli inh 2, E coli growth-2 3 and AddAB inh 3.
Screening Cc1nnc(SCC2=C(C(=O)O)N3C(=O)[C@@H](NC(=O)Cn4cnnn4)[C@H]3SC2)s1 returned Tat transport -6, E coli growth-1 0.045*, phage Ecoli inh 94*, E coli growth-2 1, AddAB inh -1, RecBCD conf 102*, Ecoli viability 104* and AddAB phage OD 3.
`CCC(=O)NC(c1ccco1)c1cc(Cl)c2cccnc2c1OC` (stereo not drawn) gave Tat transport -20, E coli growth-1 0.68, phage Ecoli inh 1, E coli growth-2 -1 and AddAB inh 0.
Screening O=C(Nc1ccccc1)Nc1cc(OCC(F)(F)F)cc(OCC(F)(F)F)c1 returned Tat transport -3, E coli growth-1 0.69, phage Ecoli inh 16*, RecBCD conf 4, Ecoli viability 6 and AddAB phage OD 2.
O=C(Cc1ccccc1)NC(c1ccccc1)P(=O)(O)CO (stereo not drawn) was read as E coli growth-1 0.71.
CSc1cccc(NC(=O)CCNC(=O)c2ccco2)c1 was read as Tat transport 2, E coli growth-1 0.66, phage Ecoli inh 3, E coli growth-2 5 and AddAB inh 7.
Cc1ccc(NC(=O)CCCSc2nc3ccccc3[nH]2)cc1 was read as Tat transport -28, E coli growth-1 0.63, phage Ecoli inh 12*, E coli growth-2 14*, AddAB inh 10, RecBCD conf 8, Ecoli viability 11 and AddAB phage OD 8.
For NC(=S)NN=Cc1nccc2c(N)cccc12 the results were phage Ecoli inh 23*, RecBCD conf 32*, Ecoli viability 39* and AddAB phage OD 35*.
`Cc1nnc(SCC2=C(C(=O)O)N3C(=O)C(NC(=O)Cn4cnnn4)C3SC2)s1` (stereo not drawn) gave Tat transport 0, E coli growth-1 0.062*, phage Ecoli inh 100*, E coli growth-2 -1, AddAB inh -3, RecBCD conf 104*, Ecoli viability 106* and AddAB phage OD 1.
Screening Cc1cccc(N=Nc2ccc(O)c3ncccc23)c1 returned Tat transport 2, E coli growth-1 0.72, phage Ecoli inh 16*, E coli growth-2 6, AddAB inh 9, RecBCD conf 5, Ecoli viability 7 and AddAB phage OD 5.
`CCCCCCCCN1C(CC(=O)O)c2cc(C(F)(F)F)ccc2S1(=O)=O` (stereo not drawn) gave E coli growth-1 0.65.
COc1cccc(NC(=O)CN(C)C(=O)CC2CCCCC2)c1 was read as Tat transport 2, E coli growth-1 0.68 and phage Ecoli inh -1.
CC(=NNC(=S)Nc1ccccc1Cl)c1ccccn1 was read as Tat transport 1, phage Ecoli inh 14*, RecBCD conf 10, Ecoli viability 9 and AddAB phage OD 14.

Assay outcomes: PubChem, several laboratories
